Assay results as given in PubChem BioAssay (NCATS).
Inconclusive results are not listed. The source made the active and inactive calls. Calls come from the whole dose curve; as a rule, active = well fitted curve in the direction sought with a large enough effect; inconclusive = small, poorly fitted or top-dose-only effect, or another doubt; inactive = no such curve, though single readings can be large; an effect the other way counts as inactive or inconclusive.

Tests used:
[1] = qHTS of pediatric cancer cell lines to identify multiple opportunities for drug repurposing: Primary screen for U-2 OS cells (AID 1347096); note: nearly all actives have a fitted effect of over 50% in size
Outline: (§1)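 Cells (500-1,000/well) rested 5 h, then received compounds for 48 h; metabolically active cells were measured by CellTiter-Glo luminescence. Final concentrations spanned up to 46 µM (MIPE, 11-point) or 0.59 nM-46 µM (NPC, 8-point) in primary screens, 11-point in follow-ups.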

[2] = qHTS of pediatric cancer cell lines to identify multiple opportunities for drug repurposing: Primary screen for Saos-2 cells (AID 1347097); note: nearly all actives have a fitted effect of over 40% in size; note: potency is the fitted concentration of half-maximal effect
Outline: (§2)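 Primary screen of approved and investigational compounds on cells in growth media at 37 degrees C, 5% CO2. MIPE set at 11-point and NPC set at 8-point dilutions; viability scored by ATP-based luminescence at 48 hours.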

[3] = qHTS of pediatric cancer cell lines to identify multiple opportunities for drug repurposing: Primary screen for SK-N-SH cells (AID 1347098); note: nearly all actives have a fitted effect of over 65% in size; note: potency is the fitted concentration of half-maximal effect
Outline: as §1

[4] = qHTS of pediatric cancer cell lines to identify multiple opportunities for drug repurposing: Primary screen for BT-12 cells (AID 1347101); note: nearly all actives have a fitted effect of over 25% in size
Outline: as §1

[5] = qHTS of pediatric cancer cell lines to identify multiple opportunities for drug repurposing: Primary screen for Rh18 cells (AID 1347102); note: nearly all actives have a fitted effect of over 65% in size
Outline: as §1

[6] = qHTS of pediatric cancer cell lines to identify multiple opportunities for drug repurposing: Primary screen for RD cells (AID 1347104); note: nearly all actives have a fitted effect of over 55% in size; note: potency is the fitted concentration of half-maximal effect
Outline: as §2

[7] = qHTS of pediatric cancer cell lines to identify multiple opportunities for drug repurposing: Primary screen for MG 63 (6-TG R) cells (AID 1347105); note: nearly all actives have a fitted effect of over 50% in size; note: potency is the fitted concentration of half-maximal effect
Outline: as §2

[8] = qHTS of pediatric cancer cell lines to identify multiple opportunities for drug repurposing: Primary screen for control Hh wild type fibroblast cells (AID 1347106);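 note: series mostly up to about 46 µM; a drop in luminescence marks cytotoxicity and a rise apparent proliferation; nearly all actives have a fitted effect of over 55% in size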
Outline: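 Cells (500-1,000/well) in growth media were settled 5 h at 37 degrees C, then given compounds for 48 h. Viability was read as CellTiter-Glo luminescence. Primary runs used MIPE at 11 points (0.78 nM-46 µM) and NPC at 8 points (0.59 nM-46 µM); follow-ups used 11 points.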

[9] = qHTS of pediatric cancer cell lines to identify multiple opportunities for drug repurposing: Primary screen for Rh30 cells (AID 1347107); note: series mostly up to about 46 µM; nearly all actives have a fitted effect of over 75% in size
Outline: as §1

[10] = qHTS of pediatric cancer cell lines to identify multiple opportunities for drug repurposing: Primary screen for NB1643 cells (AID 1347099); note: nearly all actives have a fitted effect of over 50% in size
Outline: as §2

[11] = qHTS of pediatric cancer cell lines to identify multiple opportunities for drug repurposing: Primary screen for LAN-5 cells (AID 1347100); note: potency is the fitted concentration of half-maximal effect
Outline: as §1

[12] = qHTS of pediatric cancer cell lines to identify multiple opportunities for drug repurposing: Primary screen for OHS-50 cells (AID 1347103); note: nearly all actives have a fitted effect of over 40% in size
Outline: as §1

[13] = qHTS of pediatric cancer cell lines to identify multiple opportunities for drug repurposing: Primary screen for Rh41 cells (AID 1347108);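 note: series mostly up to about 46 µM; luminescence drop marks cytotoxic hits; nearly all actives have a fitted effect of over 70% in size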
Outline: as §2

[14] = qHTS of pediatric cancer cell lines to identify multiple opportunities for drug repurposing: Confirmatory screen for NB1643 cells (AID 1347109); note: nearly all actives have a fitted effect of over 45% in size; note: potency is the fitted concentration of half-maximal effect
Outline: as §1

[15] = qHTS of pediatric cancer cell lines to identify multiple opportunities for drug repurposing: Confirmatory screen for SK-N-MC cells (AID 1347111);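 note: potency is the fitted concentration of half-maximal effect; cells exposed to compound for 48 h before the readout; nearly all actives have a fitted effect of over 70% in size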
Outline: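 Seed 500-1,000 cells/well; rest 5 h at 37 degrees C. Pin-transfer compounds, 11-point titration. Incubate 48 h. Add CellTiter-Glo, 15 min RT, read luminescence.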

[16] = qHTS of pediatric cancer cell lines to identify multiple opportunities for drug repurposing: Confirmatory screen for A673 cells (AID 1347110);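 note: cells exposed to compound for 48 h before the viability read; nearly all actives have a fitted effect of over 65% in size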
Outline: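 A673 cells at 500-1,000 cells/well were dosed 5 h after plating, in dilution series up to 46 uM final; primary runs used 8 or 11 points and confirmatory runs used 11 points. Viability was read by CellTiter-Glo luminescence after 48 h, against DMSO and 2.3 uM bortezomib controls.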

[17] = qHTS of pediatric cancer cell lines to identify multiple opportunities for drug repurposing: Confirmatory screen for BT-12 cells (AID 1347112); note: nearly all actives have a fitted effect of over 55% in size
Outline: as §1

[18] = qHTS of pediatric cancer cell lines to identify multiple opportunities for drug repurposing: Confirmatory screen for SJ-GBM2 cells (AID 1347116); note: potency is the fitted concentration of half-maximal effect; nearly all actives have a fitted effect of over 60% in size
Outline: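 Viability measured as metabolically active cells via CellTiter-Glo luminescence following 48 hours of compound exposure, 11-point dilutions in confirmatory testing. 500-1,000 cells/well plated 5 hours before dosing; controls were DMSO and 2.3 µM bortezomib.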

[19] = qHTS of pediatric cancer cell lines to identify multiple opportunities for drug repurposing: Confirmatory screen for NB-EBc1 cells (AID 1347115);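 note: cells exposed to compound for 48 h before the viability read; nearly all actives have a fitted effect of over 45% in size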
Outline: as §1

Measured: Potency

CCCCN=C(N)N=C(N)N
inactive: [1] | [2] | [3] | [4] | [5] | [6] | [7] | [8] | [9]

NC(=S)N/N=C/c1cccnc1
not listed: [3] | [8] | [14] | [15] | [16] | [17] | [18] | [19]
inactive: all other assays above

OCCOCCN1CCN(C2=Nc3ccccc3Sc3ccccc32)CC1
not listed: [10] | [12] | [14] | [15] | [16] | [17] | [18] | [19]
inactive: all other assays above

O=C(O)CCC(=O)Nc1ccc(S(=O)(=O)Nc2nccs2)cc1
inactive: [1] | [2] | [3] | [11] | [4] | [12] | [7] | [8] | [9]

CCN(CC)CCOc1ccc2c(c1)C(=O)c1cc(OCCN(CC)CC)ccc1-2
inactive: [1] | [2] | [7] | [8] | [9]
active: [3] 34.4 µM | [11] 23.7 µM | [6] 21.1 µM | [14] 18.5 µM | [15] 7.37 µM

O=C(O)C1(C(=O)O)CCC1.[NH2-].[NH2-].[Pt+2]
not listed: [3] | [14] | [15] | [16] | [17] | [18] | [19]
inactive: all other assays above

CCN1CCCC(OC(=O)C(c2ccccc2)c2ccccc2)C1 (configuration not stated)
not listed: [3] | [13] | [14] | [15] | [16] | [17] | [18] | [19]
inactive: all other assays above

O=[N+]([O-])c1ccc(/C=N\O)o1
active: [15] 5.85 µM | [18] 0.928 µM
not listed: [4] | [10] | [11] | [13] | [19]
inactive: all other assays above

O=C(CN1CCN(Cc2ccc3c(c2)OCO3)CC1)N1c2ccccc2Sc2ccccc21
inactive: [1] | [2] | [3] | [4] | [5] | [6] | [7] | [9] | [13]

C/C=C/C=N/NC(=O)c1ccncc1
inactive: [1] | [2] | [3] | [11] | [4] | [12] | [6] | [7] | [8] | [9]

Nc1nc(-c2ccccc2)c(Br)c(=O)[nH]1
not listed: [3] | [14] | [15] | [16] | [17] | [18] | [19]
inactive: all other assays above

O=C(O)CCNC(=O)c1ccccc1
not listed: [3] | [14] | [15] | [16] | [17] | [18] | [19]
inactive: all other assays above

O=C(Nc1cccc(C2=NCCN2)c1)Nc1cccc(C2=NCCN2)c1
inactive: [1] | [2] | [3] | [11] | [5] | [12] | [7] | [8] | [9] | [13]

CN(C)CCOC(c1ccc(Cl)cc1)c1ccccn1 (configuration not stated)
not listed: [3] | [14] | [15] | [16] | [17] | [18] | [19]
inactive: all other assays above

CO[C@]12C[C@@H](COC(=O)c3cncc(Br)c3)CN(C)[C@@H]1Cc1cn(C)c3cccc2c13
not listed: [3] | [14] | [15] | [16] | [17] | [18] | [19]
inactive: all other assays above

C[C@@H](O)[C@H]1C(=O)N2C(C(=O)O)=C([C@H]3CCCO3)S[C@H]12
not listed: [3] | [14] | [15] | [16] | [17] | [18] | [19]
inactive: all other assays above

CC(=O)OC[C@H]1O[C@@H](n2ncc(=O)[nH]c2=O)[C@H](OC(C)=O)[C@@H]1OC(C)=O
active: [2] 4.22 µM
inactive: [1] | [3] | [5] | [7] | [8] | [9] | [13]

Cc1ccc(S(=O)(=O)NC(=O)NC2CCCC2)cc1
not listed: [8] | [10] | [14] | [15] | [16] | [17] | [18] | [19]
inactive: all other assays above

OC(C#CCN1CCCC1)(c1ccccc1)c1ccccc1
inactive: [1] | [2] | [3] | [11] | [4] | [6] | [7] | [9] | [13]

COc1ccc(CN(CCN(C)C)c2ncccn2)cc1
not listed: [3] | [14] | [15] | [16] | [17] | [18] | [19]
inactive: all other assays above

O=C(O)CCc1nc2ccccc2[nH]1
not listed: [3] | [14] | [15] | [16] | [17] | [18] | [19]
inactive: all other assays above

CCC(CC)(CC(=O)Nc1cccc(/C=C/c2nc(C3CCC3)cs2)c1)C(=O)O
inactive: [1] | [2] | [3] | [4] | [5] | [6] | [7] | [8] | [9]

c1ccc(CC2=NCCN2)cc1
inactive: [1] | [2] | [3] | [11] | [4] | [12] | [6] | [7] | [9] | [13]

CC1CCc2c(N3CCC(O)CC3)c(F)cc3c(=O)c(C(=O)O)cn1c23 (configuration not stated)
not listed: [3] | [4] | [14] | [15] | [16] | [17] | [18]
inactive: all other assays above

O=C1c2cccc3c2[C@H](CCC3)CN1[C@@H]1CN2CCC1CC2
inactive: [1] | [2] | [10] | [11] | [4] | [5] | [6] | [7] | [9] | [13]

CCOc1ccccc1C(N)=O
inactive: [1] | [2] | [11] | [4] | [5] | [12] | [7] | [8] | [9] | [13]

CCOc1cc(OCC)c(C(=O)CCC(=O)O)cc1OCC
inactive: [1] | [2] | [11] | [4] | [5] | [12] | [6] | [7] | [8] | [9]

CC(C)(C)NC[C@H](O)COc1cccc2c1CCCC2=O
inactive: [1] | [2] | [10] | [11] | [4] | [12] | [7] | [8] | [9]

O=S(c1cc(Cl)cc(Cl)c1O)c1cc(Cl)cc(Cl)c1O
inactive: [1] | [11] | [4] | [5] | [12] | [6] | [7] | [8] | [9] | [13]
active: [2] 16.8 µM

C=C[C@H]1CN2CC[C@H]1C[C@H]2[C@H](O)c1ccnc2ccc(OC)cc12
not listed: [3] | [12] | [14] | [15] | [16] | [17] | [18] | [19]
inactive: all other assays above

O=C1[C@H](CC[C@H](O)c2ccc(F)cc2)[C@@H](c2ccc(O)cc2)N1c1ccc(F)cc1
inactive: [1] | [2] | [10] | [11] | [5] | [6] | [7] | [8] | [9]

COc1cc(N)c(Cl)cc1C(=O)NC1CCN(Cc2ccccc2)CC1
inactive: [1] | [2] | [10] | [4] | [6] | [7] | [8] | [9] | [13]

CC(=O)Nc1ccc(OCC(O)CNC(C)C)cc1 (configuration not stated)
inactive: [1] | [2] | [11] | [4] | [12] | [6] | [7] | [8] | [9]

FC(F)(F)C(F)(F)C(F)(F)C(F)(F)C(F)(F)C(F)(F)C(F)(F)C(F)(F)Br
inactive: [1] | [2] | [11] | [4] | [5] | [12] | [7] | [8] | [9]

C[C@@H](O)[C@H]1C(=O)N2C(C(=O)O)=C(S[C@@H]3CN[C@H](CNS(N)(=O)=O)C3)[C@H](C)[C@H]12
inactive: [1] | [2] | [10] | [11] | [4] | [12] | [7] | [8] | [9] | [13]

CN1CCN(C2=Nc3ccccc3Sc3ccc(Cl)cc32)CC1
inactive: [1] | [2] | [10] | [11] | [4] | [5] | [6] | [7] | [9] | [13]

O=C(O)C(Cc1cc(I)c(O)c(I)c1)c1ccccc1 (configuration not stated)
inactive: [1] | [2] | [11] | [4] | [5] | [12] | [7] | [9] | [13]

CN1CCc2cccc3c2[C@H]1Cc1ccc(O)c(O)c1-3
inactive: [1] | [7] | [8]
active: [2] 21.1 µM | [11] 11.9 µM

CCO[C@@H]1O[C@H](C(COCc2ccccc2)OCc2ccccc2)[C@H](OCc2ccccc2)[C@H]1O (some centres not stated)
inactive: [1] | [10] | [5] | [8] | [9]
active: [2] 26.6 µM | [7] 10.6 µM
